Bioassay records: PubChem, several laboratories
An excerpt weighted towards active compounds, which were near 4.5% of everything screened.
PrPC surface inh – inhibitors of human cell surface prion protein PrPC, primary screen, cell-based, TR-FRET | Major prion protein (Homo sapiens), P04156 | TR-FRET read-out | inhibition, % at 13.8 µM | actives 0.43% (n = 370,000) | AID 720596, 2013; in the data active = inhibition above about 24%; also: 0% = median of the test wells and 100% = reference compound wells
PrP 5UTR inh – inhibition of PrP 5' UTR reporter expression. actives 0.35% (n = 340,000). cell-based PrP 5' UTR mRNA reporter, plate reader. inhibition, % (no concentration beside the values); in the data active = inhibition above about 52%; also: 0 = median of the neutral control wells
GDH-TPI inh – GDH-TPI coupling enzyme inhibitors, primary screen, artefact control for M. tuberculosis FBA inhibitor project, biochemical, absorbance, full deck; GDH-TPI coupled enzyme counterscreen, NADH absorbance; inhibition, % at 4.8 µM; actives 1.2% (n = 360,000); AID 588335, 2011; in the data active = inhibition above about 30%;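 also: 0% = DMSO wells and 100% = wells lacking the enzyme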
BJeLR lethal – MLPCN primary cell-based screen for lethality selective to Ras in HRASV12 cells; BJeLR (HRASV12) viability, CellTiter-Glo ATP luminescence, 48 h; inhibition, % (test concentration not listed); actives 0.17% (n = 300,000); AID 1554, 2009; in the data active = inhibition above about 50%; inconclusive = no clear call, values can overlap the other calls
PfHsp40 rescue – rescue of yeast from PfHsp40 toxicity, primary screen, S. cerevisiae, ATP luminescence; growth rescue, % at 12.5 µM; actives 0.68% (n = 340,000); S. cerevisiae expressing PfHsp40, growth rescue; AID 504582, 2011; in the data active = growth rescue above about 28%, passing the limit was not always enough; inconclusive = no clear call, values can overlap the other calls;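 also: yeast W303a lacking pdr1 and pdr3 grown in galactose medium; growth measured after three days at 30 °C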
Mtb FBA inh – Mtb FBA enzyme inhibitors, primary screen, biochemical, fluorescence, strain H37Rv; purified M. tuberculosis FBA, fluorescence read-out; inhibition, % at 1 µM; actives 2.3% (n = 360,000); AID 588726, 2011; in the data active = inhibition above about 27%;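 also: 0% = vehicle and 100% = reference inhibitor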
Target sequence (P9WQA3 whole entry, looked up): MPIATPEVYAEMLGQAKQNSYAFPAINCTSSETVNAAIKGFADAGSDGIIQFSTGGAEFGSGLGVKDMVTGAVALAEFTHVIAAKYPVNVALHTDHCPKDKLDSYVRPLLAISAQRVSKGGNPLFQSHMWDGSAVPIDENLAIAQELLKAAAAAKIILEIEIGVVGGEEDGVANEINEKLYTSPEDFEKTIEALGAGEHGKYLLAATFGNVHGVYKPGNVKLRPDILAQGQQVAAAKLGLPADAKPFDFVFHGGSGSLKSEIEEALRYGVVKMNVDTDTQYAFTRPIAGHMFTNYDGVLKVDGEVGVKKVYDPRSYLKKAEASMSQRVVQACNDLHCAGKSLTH
Numbers without * were called inactive.

CCCCS/C(N)=N/N=C/c1cc(C)ccc1O was read as PrPC surface inh 2.4, PrP 5UTR inh -18.8, GDH-TPI inh 40.9*, BJeLR lethal 11.0, PfHsp40 rescue 1.4 and Mtb FBA inh 2.1.
`C/C(=N\Nc1ncc(Cl)cc1Cl)c1ccccn1` gave PrP 5UTR inh 77.8*, GDH-TPI inh 8.7, BJeLR lethal 66.5*, PfHsp40 rescue 14.1 and Mtb FBA inh 6.6.
`O=C1N/C(=N/N=C/c2ccccc2O)SC1Cc1ccc(F)cc1` (stereo unspecified) gave PrPC surface inh 0.0, PrP 5UTR inh -2.7, GDH-TPI inh 26.6, BJeLR lethal 0.2, PfHsp40 rescue 0.3 and Mtb FBA inh 2.1.
Screening COc1ccc(S[C@]2(C(=O)N(C)C)CC(=O)N(c3ccccc3)[C@@H]2c2ccc(OC)cc2)cc1 returned PrPC surface inh 2.0.
COc1ccc(C(=O)NCCNc2nc3c(C)cccc3cc2C#N)cc1 was read as PrPC surface inh -13.8, PrP 5UTR inh -29.1, GDH-TPI inh 3.5, BJeLR lethal -0.4, PfHsp40 rescue -0.4 and Mtb FBA inh 20.2.
CN(C)N=Nc1ccc(S(=O)(=O)/N=C(\O)c2ccccc2)cc1 was read as PrPC surface inh 4.1, PrP 5UTR inh -0.7, GDH-TPI inh 39.2*, BJeLR lethal -0.6, PfHsp40 rescue 1.1 and Mtb FBA inh 1.5.
Screening COc1ccc(C(=O)NCc2cccnc2)cc1 returned PrPC surface inh -0.8, PrP 5UTR inh -17.9, GDH-TPI inh 1.2, BJeLR lethal -0.6, PfHsp40 rescue 0.3 and Mtb FBA inh 1.6.
COc1ccc2ccccc2c1/C=N/NC(=O)c1sc(N)c(C#N)c1C was read as PrPC surface inh -3.1, PrP 5UTR inh -21.5, GDH-TPI inh 18.7, BJeLR lethal 5.2, PfHsp40 rescue -0.6 and Mtb FBA inh -3.1.
CC(=O)Nc1ccc(/C=C/COC(C)=O)cc1C was read as PrPC surface inh 4.5.
For CCOc1ccccc1NC(=S)Nn1cnnc1 the results were PrPC surface inh 2.1, PrP 5UTR inh -9.6, GDH-TPI inh 2.4, BJeLR lethal -7.0, PfHsp40 rescue -0.5 and Mtb FBA inh 4.3.
For Cc1c(Cc2ccccc2)c(=O)oc2cc(OCC(=O)c3ccccc3)ccc12 the results were PrPC surface inh 6.7, PrP 5UTR inh -19.3, GDH-TPI inh -3.0, BJeLR lethal -23.0, PfHsp40 rescue -0.5 and Mtb FBA inh 11.4.
`O=C(/C=C/c1ccccc1)c1c[nH]c2ccccc12` gave PrPC surface inh -13.8, PrP 5UTR inh -68.2, GDH-TPI inh 23.4, BJeLR lethal -3.0, PfHsp40 rescue 1.6 and Mtb FBA inh -4.0.
Screening O=C(N/N=C/c1ccc([N+](=O)[O-])cc1)c1cccc(N2CCCC2=O)c1 returned PrPC surface inh -11.4, PrP 5UTR inh 6.1, GDH-TPI inh 40.2*, BJeLR lethal -8.3, PfHsp40 rescue 14.5 and Mtb FBA inh -2.9.
`Cc1ccc(C2C3=C(CC(C)(C)CC3=O)N(CCN3CCOCC3)C3=C2C(=O)CC(C)(C)C3)cc1` gave PrPC surface inh -5.9, PrP 5UTR inh -6.5, GDH-TPI inh 7.1, BJeLR lethal -5.4, PfHsp40 rescue -1.1 and Mtb FBA inh 29.4*.
For CC(=O)Nc1ccc2c(CN3C(=O)NC(C)(c4ccc(C)cc4)C3=O)cc(=O)oc2c1 (stereo unspecified) the results were PrPC surface inh 0.4, PrP 5UTR inh 1.6, GDH-TPI inh 7.0, BJeLR lethal 3.6, PfHsp40 rescue 1.0 and Mtb FBA inh 132.0*.
Screening Cc1cc(Br)ccc1Nc1nc(N)nc(N)c1N=O returned PrPC surface inh -19.1, PrP 5UTR inh -19.5, GDH-TPI inh 32.5*, PfHsp40 rescue -0.2 and Mtb FBA inh 5.3.
Cc1ccc(-n2c(SCC(=O)Nc3ccc(OCc4ccccc4)cc3)nnc2-c2cnccn2)cc1 was read as PrPC surface inh 5.6.
Screening COc1ccc2c(c1)c1ncn(CC3CCCO3)c(=O)c1n2C (stereo unspecified) returned PrPC surface inh -5.3, PrP 5UTR inh -24.6, GDH-TPI inh 15.4, BJeLR lethal -0.9, PfHsp40 rescue 0.6 and Mtb FBA inh active.
C/C(=N\Nc1cccc(C(=O)O)c1)c1cc2ccccc2o1 was read as PrPC surface inh -7.0, PrP 5UTR inh -50.1, GDH-TPI inh 47.6*, BJeLR lethal 4.1, PfHsp40 rescue 0.9 and Mtb FBA inh -1.6.
COc1cc(/C=N/NC(=O)c2cc(-c3cccs3)nc3ccccc23)ccc1O was read as PrPC surface inh -3.9, PrP 5UTR inh -1.9, GDH-TPI inh 55.6*, BJeLR lethal -10.8, PfHsp40 rescue 0.4 and Mtb FBA inh 7.5.
COc1ccc2[nH]c(C(=O)O)c(CCN3C(=O)c4ccc(C(=O)O)cc4C3=O)c2c1 was read as PrPC surface inh -4.0, PrP 5UTR inh -19.6, GDH-TPI inh -4.4, BJeLR lethal 5.0, PfHsp40 rescue -0.2 and Mtb FBA inh 2.5.
COc1ccc(-c2cc(C(=O)Nc3ccc(C(N)=O)cc3)c3ccccc3n2)cc1OC was read as PrPC surface inh -6.9, PrP 5UTR inh -13.0, GDH-TPI inh 16.7, BJeLR lethal 5.0, PfHsp40 rescue 0.1 and Mtb FBA inh -1.1.
For CC1=CC(=C(C#N)C#N)C=C(C)N1CCN1CCNCC1 the results were PrPC surface inh 4.5, PrP 5UTR inh -8.7, GDH-TPI inh 30.9*, BJeLR lethal 4.4, PfHsp40 rescue -0.5 and Mtb FBA inh -2.4.
Screening CSc1cnc2c(=O)n(C)c(=O)[nH]c2n1 returned PrPC surface inh -3.0, PrP 5UTR inh -12.4, GDH-TPI inh 22.6, BJeLR lethal 1.4, PfHsp40 rescue -2.0 and Mtb FBA inh 129.7*.
`COc1ccc(CNC(=O)CCn2c(=O)oc3ccccc32)c(OC)c1` gave PrPC surface inh -0.4, PrP 5UTR inh -0.8, GDH-TPI inh -15.6, BJeLR lethal 9.6, PfHsp40 rescue 0.8 and Mtb FBA inh 10.6.
Screening Cc1ccc(C(=O)N2CCN3C(=O)c4ccccc4C23c2ccccc2)cc1 (stereo unspecified) returned PrPC surface inh -0.7, PrP 5UTR inh -13.2, GDH-TPI inh -0.3, BJeLR lethal -8.5, PfHsp40 rescue -0.6 and Mtb FBA inh 0.0.
N#C/C(=C\c1cccc(O)c1)c1nc2ccccc2o1 was read as PrPC surface inh -1.0, PrP 5UTR inh -19.9, GDH-TPI inh 35.3*, BJeLR lethal -3.2, PfHsp40 rescue 2.8 and Mtb FBA inh 6.8.
`O=C(c1ccc(Cl)cc1)C1CCCN(C(=O)c2csnn2)C1` (stereo unspecified) gave PrPC surface inh 10.7, PrP 5UTR inh -23.8, GDH-TPI inh 5.0, BJeLR lethal 1.9, PfHsp40 rescue 2.0 and Mtb FBA inh -0.9.
O=S(=O)(CCN1CCN(c2ccccn2)CC1)c1ccc(F)cc1 was read as PrPC surface inh -0.8, PrP 5UTR inh -17.0, GDH-TPI inh 5.4, BJeLR lethal -1.0, PfHsp40 rescue 1.4 and Mtb FBA inh -1.4.
